{
  "source": "PubChem BioAssay (NCATS)",
  "note": "Where “and” joins values, the source holds several entries; their conditions need not be identical. Equal entries are not always repeated. A number with no mark means an inactive call. Inconclusive results are not listed. Calls of active or inactive are those of the source. The call rests on the fitted dose curve; in most records, active means well fitted curve in the direction sought with a large enough effect; inconclusive means small, poorly fitted or top-dose-only effect, or another doubt; inactive means no such curve, though single readings can be large; an effect the other way counts as inactive or inconclusive.",
  "data": [
    {"target": "Peroxisome proliferator-activated receptor alpha (Homo sapiens) (UniProt Q07869)", "sequence (Q07869 whole entry, looked up, the tested form may be a part)": "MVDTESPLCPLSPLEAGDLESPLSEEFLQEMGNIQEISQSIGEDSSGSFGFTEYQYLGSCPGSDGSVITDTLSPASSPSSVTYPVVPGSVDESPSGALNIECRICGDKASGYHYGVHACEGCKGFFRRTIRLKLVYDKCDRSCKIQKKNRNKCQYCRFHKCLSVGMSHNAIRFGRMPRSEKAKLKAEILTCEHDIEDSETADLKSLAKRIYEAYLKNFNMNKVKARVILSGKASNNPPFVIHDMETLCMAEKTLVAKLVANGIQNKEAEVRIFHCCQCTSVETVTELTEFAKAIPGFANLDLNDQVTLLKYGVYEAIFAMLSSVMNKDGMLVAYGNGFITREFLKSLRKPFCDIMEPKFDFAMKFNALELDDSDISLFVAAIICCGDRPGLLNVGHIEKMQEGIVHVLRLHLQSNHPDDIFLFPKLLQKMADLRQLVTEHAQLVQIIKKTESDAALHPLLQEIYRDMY", "experiment": "qHTS assay for small molecule agonists of the peroxisome proliferator-activated receptor alpha (PPARalpha) signaling pathway (AID 651778); further: % of control where 0% means no effect", "details": "PathHunter PPARalpha complementation, chemiluminescence, 6 h; hits give high values", "summary_of_the_method": "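Enzyme-fragment complementation assay in which ligand-bound PPARalpha translocates and forms an active enzyme that generates chemiluminescence. Cells were plated overnight, exposed to compound for 6 hr at 37 C, and then given detection reagent for 60 min at room temperature.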", "values": [
      {"smiles": "O=C/C=C/c1ccccc1", "max response": "0.173% and 5.71%"},
      {"smiles": "CC(C)CCON=O", "max response": "-0.247%"},
      {"smiles": "O=c1[nH]c(=O)n(Cl)c(=O)n1Cl", "max response": "3.21%"},
      {"smiles": "O=C1C2CC=CCC2C(=O)N1SC(Cl)(Cl)Cl", "note": "(configuration not stated)", "max response": "-6.31% and -2.76% and -2.09%"},
      {"smiles": "C[C@H]1CC[C@@H]2[C@@H](C)[C@H]3[C@H](C[C@H]4[C@@H]5CC=C6CC(O[C@@H]7O[C@H](CO)[C@H](O)[C@H](O[C@@H]8O[C@H](CO)[C@@H](O)[C@H](O)[C@H]8O)[C@H]7O[C@H]7O[C@@H](C)[C@H](O)[C@@H](O)[C@H]7O)CC[C@]6(C)[C@H]5CC[C@]34C)N2C1", "note": "(some centres not stated)", "max response": "-0.952%"},
      {"smiles": "O=CC=O", "max response": "-5.03%"},
      {"smiles": "O=C1CCO1", "max response": "-1.17%"},
      {"smiles": "CC[C@H](C)[C@H]1O[C@]2(C=C[C@@H]1C)C[C@@H]1C[C@@H](C/C=C(\\C)[C@@H](O[C@H]3C[C@H](OC)[C@@H](O[C@H]4C[C@H](OC)[C@@H](O)[C@H](C)O4)[C@H](C)O3)[C@@H](C)/C=C/C=C3\\CO[C@@H]4[C@H](O)C(C)=C[C@@H](C(=O)O1)[C@]34O)O2", "max response": "7.18%"},
      {"smiles": "CC(C)Nc1ccc(Nc2ccccc2)cc1", "max response": "-3.2%"},
      {"smiles": "C[CH2][Hg][S]c1ccccc1C(=O)O", "max response": "-9.74%"},
      {"smiles": "Clc1ccccc1Cl", "max response": "-2.32%"},
      {"smiles": "ClCC1CO1", "note": "(configuration not stated)", "max response": "-4.69%"},
      {"smiles": "C#CCN1CC(=O)N(COC(=O)C2C(C=C(C)C)C2(C)C)C1=O", "note": "(configuration not stated)", "max response": "0.547%"},
      {"smiles": "N#CN", "max response": "0.0862%"},
      {"smiles": "C[C@H]1CCC[C@H](O)CCCCCc2cc(O)cc(O)c2C(=O)O1", "max response": "-2.71%"},
      {"smiles": "O=[N+]([O-])c1ccc(F)c([N+](=O)[O-])c1", "max response": "-10.2%"},
      {"smiles": "Oc1cc(Cl)c(Cl)cc1Cl", "max response": "-3.77% and 0.0897%"},
      {"smiles": "CC(C)(C)c1cc(O)ccc1O", "max response": "-2.46% and -4.08% and -1.53%"},
      {"smiles": "O=[N+]([O-])C(Br)(CO)CO", "max response": "0.217%"},
      {"smiles": "CCCSP(=O)(OCC)SCCC", "max response": "0.388%"}
    ]},
    {"target": "Nuclear receptor ROR-gamma (Homo sapiens) (UniProt P51449)", "sequence (P51449 whole entry, looked up)": "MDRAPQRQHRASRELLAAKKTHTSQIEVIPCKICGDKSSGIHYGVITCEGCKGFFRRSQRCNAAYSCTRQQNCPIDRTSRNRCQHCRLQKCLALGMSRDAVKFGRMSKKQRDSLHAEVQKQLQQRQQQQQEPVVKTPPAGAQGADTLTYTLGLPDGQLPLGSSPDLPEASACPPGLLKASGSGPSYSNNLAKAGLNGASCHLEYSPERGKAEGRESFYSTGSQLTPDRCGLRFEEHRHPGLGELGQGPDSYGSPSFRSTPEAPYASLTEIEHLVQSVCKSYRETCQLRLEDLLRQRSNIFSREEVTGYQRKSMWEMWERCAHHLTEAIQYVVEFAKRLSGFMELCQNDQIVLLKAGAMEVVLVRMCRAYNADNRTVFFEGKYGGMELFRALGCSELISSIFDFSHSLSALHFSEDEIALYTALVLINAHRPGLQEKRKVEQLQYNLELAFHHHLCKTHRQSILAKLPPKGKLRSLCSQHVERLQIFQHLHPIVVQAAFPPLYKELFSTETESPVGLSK", "experiment": "qHTS assay for small molecule antagonists of the retinoid-related orphan receptor gamma (ROR-gamma) signaling pathway (AID 651802); further: nearly all actives have a fitted effect of over 60% in size; further: potency means the concentration at half of the fitted maximal effect;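 on activity change, negative = inhibition: CHO cells with doxycycline-induced ROR-gamma expression; luciferase reporter luminescence driven by ROR response element; on the % scale 0 is the no-effect control and ±100 the full control effect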", "details": "ROR-gamma antagonist cell reporter assay; series mostly up to 92.2 µM; activity change, negative = inhibition: at the top concentration", "summary_of_the_method": "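Luciferase read-out: ONE-Glo luminescence after 30 min at room temperature, following 16hr doxycycline induction at 37C, 5% CO2 of CHO cells with TET-inducible ROR and RORE-LUC reporter; decreased luminescence = reduced reporter activity.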", "units": {"activity change, negative = inhibition": "%"}, "values": [
      {"smiles": "O=C/C=C/c1ccccc1", "Potency": "inactive"},
      {"smiles": "CC(C)CCON=O", "activity change, negative = inhibition": 25.7},
      {"smiles": "C[C@H]1CC[C@@H]2[C@@H](C)[C@H]3[C@H](C[C@H]4[C@@H]5CC=C6CC(O[C@@H]7O[C@H](CO)[C@H](O)[C@H](O[C@@H]8O[C@H](CO)[C@@H](O)[C@H](O)[C@H]8O)[C@H]7O[C@H]7O[C@@H](C)[C@H](O)[C@@H](O)[C@H]7O)CC[C@]6(C)[C@H]5CC[C@]34C)N2C1", "note": "(some centres not stated)", "Potency": "13.3 µM (active)"},
      {"smiles": "O=CC=O", "activity change, negative = inhibition": 15.1},
      {"smiles": "O=C1CCO1", "activity change, negative = inhibition": 33.2},
      {"smiles": "Clc1ccccc1Cl", "activity change, negative = inhibition": 28.9},
      {"smiles": "ClCC1CO1", "note": "(configuration not stated)", "activity change, negative = inhibition": 29.7},
      {"smiles": "C[C@H]1CCC[C@H](O)CCCCCc2cc(O)cc(O)c2C(=O)O1", "Potency": "42.2 µM (active)"},
      {"smiles": "O=[N+]([O-])c1ccc(F)c([N+](=O)[O-])c1", "Potency": "33.5 µM (active)"},
      {"smiles": "Oc1cc(Cl)c(Cl)cc1Cl", "Potency": "23.7 µM (active)"},
      {"smiles": "CC(C)(C)c1cc(O)ccc1O", "Potency": "16.8 µM (active) and 29.8 µM (active)"}
    ]},
    {"target": "Arylsulfatase A (Homo sapiens) (UniProt P15289)", "sequence (P15289 whole entry, looked up)": "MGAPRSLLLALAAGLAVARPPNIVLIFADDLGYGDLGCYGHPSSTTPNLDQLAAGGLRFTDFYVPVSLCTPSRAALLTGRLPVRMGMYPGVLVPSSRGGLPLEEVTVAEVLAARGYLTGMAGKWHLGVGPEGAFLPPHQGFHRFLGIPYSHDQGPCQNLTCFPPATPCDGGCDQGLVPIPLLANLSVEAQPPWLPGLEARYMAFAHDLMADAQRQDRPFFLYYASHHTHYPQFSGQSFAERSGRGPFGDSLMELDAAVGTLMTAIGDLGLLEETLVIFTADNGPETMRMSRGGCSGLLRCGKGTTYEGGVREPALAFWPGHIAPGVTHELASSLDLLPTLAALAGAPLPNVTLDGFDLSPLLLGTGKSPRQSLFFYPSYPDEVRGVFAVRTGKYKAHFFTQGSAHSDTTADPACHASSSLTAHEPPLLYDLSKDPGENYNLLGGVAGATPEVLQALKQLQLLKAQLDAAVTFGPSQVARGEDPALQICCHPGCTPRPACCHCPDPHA", "experiment": "qHTS screen for enhancers of Arylsulfatase A (ASA1): LOPAC Validation Assay (AID 720538); further: potency means the concentration at half of the fitted maximal effect; on activity change, positive = activation: 0% is about no effect", "details": "ASA enzyme activity, LOPAC qHTS enhancer assay; series mostly up to 57.5 µM; activity change, positive = activation: at the top concentration; outcome: at the top concentration", "summary_of_the_method": "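Cell-based enhancement test: residual ASA activity in SV40-transformed I179S patient fibroblasts is measured by pNCS turnover (0.5mM final, 14h, room temperature) following 48h compound incubation; higher fluorescence indicates activation.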", "units": {"activity change, positive = activation": "%"}, "values": [
      {"smiles": "CCCN(CCC)C1CCc2cccc(O)c2C1", "note": "(configuration not stated)", "activity change, positive = activation": -15.2},
      {"smiles": "CCCN1CCC[C@@H](c2cccc(O)c2)C1", "activity change, positive = activation": 18.7},
      {"smiles": "C[C@@H]1[C@@H]2Cc3ccc(O)cc3[C@@]1(C)CCN2CC1CC1", "outcome": "inactive"},
      {"smiles": "Clc1cc(I)cc(Cl)c1NC1=NCCN1", "activity change, positive = activation": 21.2},
      {"smiles": "CCCN1CC[C@@H]2c3cc(O)ccc3CC[C@@H]21", "outcome": "inactive"},
      {"smiles": "CCCCCCCCCCCCCC(=O)O[C@@H]1[C@@H](C)[C@@]2(O)[C@@H](C=C(CO)C[C@@]3(O)C(=O)C(C)=C[C@@H]23)C2C(C)(C)[C@@]21OC(C)=O", "note": "(some centres not stated)", "outcome": "inactive"},
      {"smiles": "CC1OC1P(=O)(O)O", "note": "(configuration not stated)", "activity change, positive = activation": 16},
      {"smiles": "CCCN1CCc2cccc3c2[C@H]1Cc1ccc(O)c(O)c1-3", "activity change, positive = activation": 3.38},
      {"smiles": "CCCN(CCC)[C@@H]1CCc2cccc(O)c2C1", "activity change, positive = activation": 0.776},
      {"smiles": "CN(N=O)c1ccc(O)c(O)c1", "Potency": "3.01 µM (active)"},
      {"smiles": "CN1CCc2cccc(Cl)c2CC1", "outcome": "inactive"},
      {"smiles": "COc1ccc2[nH]cc(CCN)c2c1", "outcome": "inactive"}
    ]},
    {"system": "not listed separately", "experiment": "qHTS for compounds that reverse cellular toxicity of Amyloid beta (A-beta) peptide in yeast: LOPAC Validation Assay (AID 720559);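 further: plate controls were DMSO for no effect and equimolar ferric chloride plus clioquinol rescue for full effect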", "details": "yeast expressing A-beta; series mostly up to 46.1 µM; growth rescue, positive = activation: at the top concentration", "summary_of_the_method": "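Here, A-beta-toxic yeast grow with test compounds at 30 C for 48 hr before optical density at 600 nm is recorded; data are normalized against DMSO and the FeCl3-clioquinol control.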", "units": {"growth rescue, positive = activation": "%"}, "values": [
      {"smiles": "CCCN(CCC)C1CCc2cccc(O)c2C1", "note": "(configuration not stated)", "growth rescue, positive = activation": -6.8},
      {"smiles": "CN1CCc2cc(O)cc3c2[C@H]1Cc1ccc(O)c(O)c1-3", "growth rescue, positive = activation": 0.141},
      {"smiles": "CCCN1CCC[C@@H](c2cccc(O)c2)C1", "growth rescue, positive = activation": -1.62},
      {"smiles": "C[C@@H]1[C@@H]2Cc3ccc(O)cc3[C@@]1(C)CCN2CC1CC1", "growth rescue, positive = activation": -2.6},
      {"smiles": "Clc1cc(I)cc(Cl)c1NC1=NCCN1", "growth rescue, positive = activation": -1.33},
      {"smiles": "CCCN1CC[C@@H]2c3cc(O)ccc3CC[C@@H]21", "growth rescue, positive = activation": -0.795},
      {"smiles": "CCCCCCCCCCCCCC(=O)O[C@@H]1[C@@H](C)[C@@]2(O)[C@@H](C=C(CO)C[C@@]3(O)C(=O)C(C)=C[C@@H]23)C2C(C)(C)[C@@]21OC(C)=O", "note": "(some centres not stated)", "growth rescue, positive = activation": 7.57},
      {"smiles": "C[C@@H]1O[C@@H](O[C@H]2C[C@@H](O)[C@]3(CO)[C@@H]4C(CC[C@]3(O)C2)[C@@]2(O)CC[C@H]([C@@H]3COC(=O)C3)[C@@]2(C)C[C@H]4O)[C@H](O)[C@H](O)[C@H]1O", "note": "(some centres not stated)", "growth rescue, positive = activation": -2.33},
      {"smiles": "CCCN1CCc2cccc3c2[C@H]1Cc1ccc(O)c(O)c1-3", "growth rescue, positive = activation": -2.5},
      {"smiles": "CCCN(CCC)[C@@H]1CCc2cccc(O)c2C1", "growth rescue, positive = activation": -3.25},
      {"smiles": "CN(N=O)c1ccc(O)c(O)c1", "growth rescue, positive = activation": 9.41},
      {"smiles": "COc1ccc(OC)c(C(O)C(C)N)c1", "note": "(configuration not stated)", "growth rescue, positive = activation": -5.82},
      {"smiles": "CN1CCc2cccc(Cl)c2CC1", "growth rescue, positive = activation": -5.82},
      {"smiles": "COc1ccc2[nH]cc(CCN)c2c1", "growth rescue, positive = activation": -2.25}
    ]}
  ]
}
